Source: PubChem BioAssay (Tox21)
Where “and” joins values, the source holds several entries; their conditions need not be identical. Equal entries are not always repeated. A structure can be active in one record and inactive in another. Calls of active or inactive are those of the source. Entries that show only a call come without a potency. Unless noted, the call rests on the fitted dose curve; in most records, active means well fitted curve in the direction sought with a large enough effect in the repeat runs; inconclusive means weak or mixed curves; inactive means no such curve, though single readings can be large; an effect the other way counts as inactive or inconclusive.

Experiments:
[1] = qHTS assay to identify small molecule antagonists of the thyroid receptor (TR) signaling pathway - cell viability counter screen (AID 743064); further: nearly all actives have a fitted effect of over 50% in size; further: potency means the concentration at half of the fitted maximal effect
How it was run: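 Counter screen for cytotoxicity: compound plus T3 (1 nM final) on GH3.TRE-Luc cells, 23.5 h at 37 °C, then fluorescence viability readout with CellTiter-Fluor.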

[2] = test system: thyroid hormone receptor (rat, GH3 cells); assay: qHTS assay to identify small molecule agonists of the thyroid receptor (TR) signaling pathway (AID 743066; calls by dose curve)
[3] = qHTS assay to identify small molecule antagonists of the estrogen receptor alpha (ER-alpha) signaling pathway - cell viability counter screen (AID 743074; calls by dose curve;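 further: HEK293 cells carrying ER-alpha-UAS-bla reporter stimulated with 17beta-estradiol; nearly all actives have a fitted effect of over 45% in size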; further: potency means the concentration at half of the fitted maximal effect)
[4] = qHTS assay to identify small molecule antagonists of the estrogen receptor alpha (ER-alpha) signaling pathway using the BG1 cell line - cell viability counter screen (AID 743081);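 further: compound given together with 17beta-estradiol as the ER stimulus; nearly all actives have a fitted effect of over 45% in size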; further: potency means the concentration at half of the fitted maximal effect
Aromatase (Homo sapiens) = Aromatase (Homo sapiens) (UniProt P11511); assay: qHTS assay to identify aromatase inhibitors (AID 743083); further: nearly all actives have a fitted effect of over 55% in size; further: potency means the concentration at half of the fitted maximal effect
Chain of Aromatase (Homo sapiens) (P11511 whole entry, looked up): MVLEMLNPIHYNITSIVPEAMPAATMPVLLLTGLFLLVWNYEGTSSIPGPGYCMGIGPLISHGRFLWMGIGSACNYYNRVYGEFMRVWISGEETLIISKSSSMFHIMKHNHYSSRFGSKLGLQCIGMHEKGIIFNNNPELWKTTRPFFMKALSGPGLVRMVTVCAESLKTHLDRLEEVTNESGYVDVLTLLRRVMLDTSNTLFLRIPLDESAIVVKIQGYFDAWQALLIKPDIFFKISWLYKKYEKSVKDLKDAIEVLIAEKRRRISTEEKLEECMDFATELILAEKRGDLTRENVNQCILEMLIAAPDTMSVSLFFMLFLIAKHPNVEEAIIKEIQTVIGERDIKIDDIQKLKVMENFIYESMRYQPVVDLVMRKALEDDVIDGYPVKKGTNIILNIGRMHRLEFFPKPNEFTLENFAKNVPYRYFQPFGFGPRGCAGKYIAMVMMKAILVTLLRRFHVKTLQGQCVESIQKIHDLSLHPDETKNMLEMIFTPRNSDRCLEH

[5] = qHTS assay to identify aromatase inhibitors - cell viability counter screen (AID 743084);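 further: cells stimulated with testosterone during compound exposure; nearly all actives have a fitted effect of over 55% in size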; further: potency means the concentration at half of the fitted maximal effect
[6] = biological target: Aryl hydrocarbon receptor (Homo sapiens) (UniProt P35869); assay: qHTS assay to identify small molecule that activate the aryl hydrocarbon receptor (AhR) signaling pathway (AID 743085); further: nearly all actives have a fitted effect of over 15% in size; further: potency means the concentration at half of the fitted maximal effect;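 on activation: HG2L7.5c1 human HepG2 liver cells with stably integrated DRE-driven firefly reporter; series mostly up to about 70 µM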
Chain of Aryl hydrocarbon receptor (Homo sapiens) (P35869 whole entry, looked up): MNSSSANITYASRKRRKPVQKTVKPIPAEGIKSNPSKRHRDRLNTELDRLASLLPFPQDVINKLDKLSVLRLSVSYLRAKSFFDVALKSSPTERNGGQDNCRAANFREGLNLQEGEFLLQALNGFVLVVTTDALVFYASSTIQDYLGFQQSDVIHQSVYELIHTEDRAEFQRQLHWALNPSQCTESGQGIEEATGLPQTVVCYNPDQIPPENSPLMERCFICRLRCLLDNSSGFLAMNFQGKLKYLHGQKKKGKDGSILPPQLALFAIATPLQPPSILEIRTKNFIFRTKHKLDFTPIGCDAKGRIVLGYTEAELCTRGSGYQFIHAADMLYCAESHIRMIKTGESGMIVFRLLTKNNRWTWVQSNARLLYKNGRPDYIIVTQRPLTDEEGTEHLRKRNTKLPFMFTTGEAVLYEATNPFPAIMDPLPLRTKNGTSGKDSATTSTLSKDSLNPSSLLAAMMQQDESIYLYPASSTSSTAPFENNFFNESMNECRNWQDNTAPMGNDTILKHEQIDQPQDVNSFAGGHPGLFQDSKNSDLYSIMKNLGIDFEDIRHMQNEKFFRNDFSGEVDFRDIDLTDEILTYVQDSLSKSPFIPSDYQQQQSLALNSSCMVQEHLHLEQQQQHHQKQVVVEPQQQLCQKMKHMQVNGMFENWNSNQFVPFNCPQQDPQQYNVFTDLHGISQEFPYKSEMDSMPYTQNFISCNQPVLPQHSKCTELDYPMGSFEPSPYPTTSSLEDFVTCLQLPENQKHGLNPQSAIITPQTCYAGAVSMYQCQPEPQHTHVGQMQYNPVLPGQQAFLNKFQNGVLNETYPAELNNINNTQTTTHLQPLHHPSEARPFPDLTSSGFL
How it was run: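 Measured in HG2L7.5c1 cells: CellTiter-Fluor signal (30 min incubation, 37C) for viability, then luciferase luminescence (30 min, room temperature). Compound contact time was 24 h at 37C, following a 5 h pre-incubation.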

[7] = qHTS assay to identify small molecule that activate the aryl hydrocarbon receptor (AhR) signaling pathway - cell viability counter screen (AID 743086); further: nearly all actives have a fitted effect of over 45% in size; further: potency means the concentration at half of the fitted maximal effect
How it was run: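 HepG2-AhR-luc (HG2L7.5c1) cells, 4000/well, treated 24 h at 37 C with compound; viability measured as CellTiter-Fluor fluorescence after 30 min in the same wells as the luciferase read.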

[8] = qHTS assay to identify small molecule antagonists of the peroxisome proliferator-activated receptor gamma (PPARg) signaling pathway - cell viability counter screen (AID 743194); further: nearly all actives have a fitted effect of over 55% in size; further: potency means the concentration at half of the fitted maximal effect
How it was run: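 Cytotoxicity counter screen in PPARg-bla HEK293H cells, same wells as reporter assay. Compounds plus 50 nM rosiglitazone (final) for 17 h at 37 C, then viability read by CellTiter-Glo luminescence.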

[9] = qHTS assay for small molecule agonists of the antioxidant response element (ARE) signaling pathway - cell viability counter screen (AID 743203; calls by dose curve; further: nearly all actives have a fitted effect of over 55% in size; further: potency means the concentration at half of the fitted maximal effect)
How it was run: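 Viability counter screen: CellTiter-Glo luminescence, read after 30 min at room temperature, in ARE-bla HepG2 wells. Compound exposure lasted 16 h at 37C/5% CO2, following a 5 h pre-incubation of the cells after plating.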

[10] = qHTS assay for small molecule activators of the heat shock response signaling pathway - cell viability counter screen (AID 743209); further: nearly all actives have a fitted effect of over 50% in size; further: potency means the concentration at half of the fitted maximal effect
How it was run: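 Cytotoxicity counter screen run in the same wells as the heat-shock bla reporter assay: HeLa HSE-bla cells, 5 h compound exposure at 37 C, viability read by CellTiter-Glo luminescence.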

[11] = biological target: Estrogen receptor (Homo sapiens) (UniProt P03372); assay: qHTS assay to identify small molecule antagonists of the estrogen receptor alpha (ER-alpha) signaling pathway (AID 743069; active means well fitted curve in the direction sought with a large enough effect in the signal ratio in the repeat runs, not every such curve was filed as active; inconclusive means weak or mixed curves, or effect the other way; inactive means no such curve, though single readings can be large or run the other way; the % refers to the signal ratio; further: potency means the concentration at half of the fitted maximal effect)
Chain of Estrogen receptor (Homo sapiens) (P03372 whole entry, looked up): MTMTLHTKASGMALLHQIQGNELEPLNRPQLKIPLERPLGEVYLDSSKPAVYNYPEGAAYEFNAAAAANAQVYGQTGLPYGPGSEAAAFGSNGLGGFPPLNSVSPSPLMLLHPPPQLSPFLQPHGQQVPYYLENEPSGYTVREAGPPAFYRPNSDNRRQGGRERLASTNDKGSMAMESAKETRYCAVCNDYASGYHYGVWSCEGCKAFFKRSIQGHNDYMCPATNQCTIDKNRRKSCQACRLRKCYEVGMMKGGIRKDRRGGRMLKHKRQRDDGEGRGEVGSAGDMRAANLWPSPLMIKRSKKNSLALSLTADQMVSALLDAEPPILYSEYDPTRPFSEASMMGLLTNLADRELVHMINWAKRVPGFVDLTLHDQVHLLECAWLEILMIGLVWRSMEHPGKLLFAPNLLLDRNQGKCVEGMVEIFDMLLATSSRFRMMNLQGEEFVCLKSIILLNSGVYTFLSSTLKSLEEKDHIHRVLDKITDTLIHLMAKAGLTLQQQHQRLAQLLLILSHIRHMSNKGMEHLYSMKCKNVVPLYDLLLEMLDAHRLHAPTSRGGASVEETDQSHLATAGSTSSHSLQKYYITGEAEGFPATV
How it was run: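 Beta-lactamase FRET fluorescence is read after 2 hr at room temperature with LiveBLAzer B/G substrate. Before that, ER-alpha-bla HEK293 cells sit 4 hr after plating, then receive compound plus 17beta-estradiol and incubate 18 hr at 37C.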

[12] = biological target: Estrogen receptor (Homo sapiens) (UniProt P03372); assay: qHTS assay to identify small molecule agonists of the estrogen receptor alpha (ER-alpha) signaling pathway (AID 743075; calls by dose curve;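 further: HEK293 GripTite cells with ER-alpha and UAS-driven beta-lactamase reporter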; further: potency means the concentration at half of the fitted maximal effect)
[13] = biological target: Estrogen receptor (Homo sapiens) (UniProt P03372); assay: qHTS assay to identify small molecule agonists of the estrogen receptor alpha (ER-alpha) signaling pathway using the BG1 cell line (AID 743079); further: nearly all actives have a fitted effect of over 20% in size; further: potency means the concentration at half of the fitted maximal effect
[14] = qHTS assay to identify small molecule antagonists of the estrogen receptor alpha (ER-alpha) signaling pathway using the BG1 cell line (AID 743080; calls by dose curve;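 further: BG1 cells stimulated with 17beta-estradiol alongside compound; nearly all actives have a fitted effect of over 25% in size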; further: potency means the concentration at half of the fitted maximal effect)
How it was run: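 BG1-Luc-4E2 cells (endogenous full-length ER-alpha, 4xERE luciferase) hormone-starved 5 days in charcoal-stripped FBS, plated 4,000/well for 24 h, then compound plus 17beta-estradiol for 21.5 h at 37 C; ONE-Glo luminescence read.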

[15] = biological target: Peroxisome proliferator-activated receptor gamma (Homo sapiens) (UniProt P37231); assay: qHTS assay to identify small molecule agonists of the peroxisome proliferator-activated receptor gamma (PPARg) signaling pathway (AID 743094; active means well fitted activation curve with a large enough effect in the signal ratio in the repeat runs, not every such curve was filed as active; inconclusive means weak or mixed curves, or effect the other way; inactive means no such curve, though single readings can be large or run the other way; the % refers to the signal ratio)
Chain of Peroxisome proliferator-activated receptor gamma (Homo sapiens) (P37231 whole entry, looked up): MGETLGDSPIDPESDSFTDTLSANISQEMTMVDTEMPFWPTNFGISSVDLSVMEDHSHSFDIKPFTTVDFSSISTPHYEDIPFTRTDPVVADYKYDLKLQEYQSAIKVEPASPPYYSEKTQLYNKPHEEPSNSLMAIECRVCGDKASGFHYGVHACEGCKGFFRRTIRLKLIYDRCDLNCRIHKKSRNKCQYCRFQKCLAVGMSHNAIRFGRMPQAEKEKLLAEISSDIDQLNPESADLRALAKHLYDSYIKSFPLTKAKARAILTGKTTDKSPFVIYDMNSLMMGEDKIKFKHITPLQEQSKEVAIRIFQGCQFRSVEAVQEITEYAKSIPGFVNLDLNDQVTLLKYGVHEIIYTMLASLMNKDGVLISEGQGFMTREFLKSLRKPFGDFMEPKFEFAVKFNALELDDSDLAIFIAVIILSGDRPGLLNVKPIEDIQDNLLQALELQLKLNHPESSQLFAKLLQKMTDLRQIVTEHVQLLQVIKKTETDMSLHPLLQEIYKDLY
How it was run: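 Agonist activity was taken from a beta-lactamase reporter (FRET substrate, 1 h at room temperature) in HEK293H cells carrying a PPARg UAS-bla construct. Compounds in DMSO were incubated 17 h at 37C after a 5 h cell pre-incubation.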

[16] = biological target: Peroxisome proliferator-activated receptor gamma (Homo sapiens) (UniProt P37231); assay: qHTS assay to identify small molecule antagonists of the peroxisome proliferator-activated receptor gamma (PPARg) signaling pathway (AID 743191; calls by dose curve; further: series mostly up to about 63 µM; nearly all actives have a fitted effect of over 30% in size)
How it was run: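 GeneBLAzer PPARg UAS-bla HEK293H cells, 5 h post-plating, exposed to compounds 17 h at 37C. LiveBLAzer B/G FRET substrate added for 1 h at room temperature; beta-lactamase reporter read by fluorescence intensity.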

[17] = qHTS assay for small molecule activators of the heat shock response signaling pathway (AID 743210; active means well fitted activation curve with a large enough effect in the signal ratio in the repeat runs, with a control signal flat, not every such curve was filed as active; inconclusive means weak or mixed curves; the % refers to the signal ratio;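 further: HeLa cells with beta-lactamase reporter driven by heat shock elements; series mostly up to about 63 µM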)
How it was run: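 Beta-lactamase reporter read-out: FRET substrate fluorescence after 2.5 h at RT, following 5 h compound treatment at 37 C of HeLa cells carrying HSE-driven bla reporter; quantitative HTS format.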

[18] = qHTS assay for small molecule agonists of the antioxidant response element (ARE) signaling pathway (AID 743202; active means well fitted activation curve with a large enough effect in the signal ratio in the repeat runs, not every such curve was filed as active; inconclusive means weak or mixed curves, or effect the other way; inactive means no such curve, though single readings can be large or run the other way; the % refers to the signal ratio)
How it was run: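 HepG2 ARE-bla reporter line, 2,000 cells/well; 5 h preincubation 37 C/5% CO2; compound (DMSO) 16 h 37 C; B/G FRET substrate 2 h RT; fluorescence intensity.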

[19] = qHTS assay to identify small molecule antagonists of the thyroid receptor (TR) signaling pathway (AID 743065); further: nearly all actives have a fitted effect of over 55% in size; further: potency means the concentration at half of the fitted maximal effect
How it was run: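 GH3.TRE-Luc rat pituitary cells (two TREs driving luciferase) were dosed with compound, then stimulated with 1 nM T3 (final) for 23.5 h at 37 C. ONE-Glo luminescence was the read-out, with CellTiter-Fluor fluorescence as the cytotoxicity counter-screen.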

SMILES	Potency [1]	Potency [2]	Potency [3]	Potency [4]	Potency (Aromatase (Homo sapiens))	Potency [5]	Potency [6]	Potency [7]	Potency [8]	Potency [9]	Potency [10]	Potency [11]	Potency [12]	Potency [13]	Potency [14]	Potency [15]	Potency [16]	Potency [17]	Potency [18]	Potency [19]
Cc1c(O)cccc1C(=O)N[C@@H](CSc1ccccc1)[C@H](O)CN1C[C@H]2CCCC[C@H]2C[C@H]1C(=O)NC(C)(C)C	5.31 µM (active) and 2.11 µM (active)	inactive	53.5 µM (active)	18.8 µM (active) and 26.6 µM (active)	26.6 µM (active) and 23.7 µM (active)	7.5 µM (active) and 2.98 µM (active)	inactive	13.3 µM (active) and 11.9 µM (active)	21.3 µM (active) and 26.6 µM (active)	15 µM (active) and 26.6 µM (active)	inactive									
c1ccc2c(c1)CCCC2C1=NCCN1 (centres undefined)	inactive	inactive	inactive	inactive	inactive	inactive	inactive	inactive		inactive	inactive	inactive	inactive	inactive	inactive	inactive	inactive	inactive		
COc1nc(C)nc(Cl)c1NC1=NCCN1	inactive	inactive	inactive		inactive	inactive		inactive		inactive		inactive	inactive	inactive	inactive	inactive	inactive	inactive		
Cc1cc(OCCOCC[N+](C)(C)Cc2ccccc2)ccc1C(C)(C)CC(C)(C)C	10.6 µM (active) and 12.1 µM (active)	inactive	15.1 µM (active) and 6.13 µM (active)	inactive	21.1 µM (active) and 30.5 µM (active)	26.6 µM (active) and 60.8 µM (active)	inactive	29.8 µM (active) and 60.8 µM (active)	15.4 µM (active) and 29.8 µM (active)	19.2 µM (active) and 29.8 µM (active)	38.7 µM (active)		inactive		26.6 µM (active)	inactive				
CCCN[C@H]1CCc2nc(N)sc2C1	inactive	inactive	inactive	inactive	inactive	inactive	inactive	inactive	inactive	inactive	inactive									
CCCCCCCCCCCCc1ccccc1O	13.7 µM (active)	inactive	48.3 µM (active) and 49 µM (active)	67.7 µM (active)	30.2 µM (active) and 27.3 µM (active)	30.2 µM (active) and 54.5 µM (active)	inactive	inactive	48.3 µM (active) and 17.4 µM (active)	60.3 µM (active) and 43.3 µM (active)	17.2 µM (active) and 24.5 µM (active)		13.6 µM [inconclusive] (active) and 3.89 µM [inconclusive] (active)	956 nM (active) and 1.93 µM (active)						
CCCCOCCOC(=O)c1ccccc1C(=O)OCCOCCCC	inactive	inactive	inactive	inactive	inactive	inactive		inactive		inactive	inactive	inactive	inactive	inactive	inactive		inactive		inactive	
Cc1ccc(-c2cc(C(F)(F)F)nn2-c2ccc(S(N)(=O)=O)cc2)cc1	26.6 µM (active) and 48.4 µM (active)	inactive	inactive and 43.5 µM (active)	inactive	29.8 µM (active) and 30.5 µM (active)	inactive and 54.3 µM (active)	inactive	inactive	inactive	61.1 µM (active) and inactive	inactive	inactive and 54.9 µM [inconclusive] (active)	23.9 µM [activator] (active) and inactive	7.5 µM (active)	inactive		inactive	inactive		
O=C(Nc1ccccc1SSc1ccccc1NC(=O)c1ccccc1)c1ccccc1	68.6 µM (active)	inactive		inactive	13.8 µM (active) and 27.3 µM (active)	15.4 µM (active) and 48.6 µM (active)	30.8 µM (active) and 34.4 µM (active)	inactive		inactive		inactive		27.4 µM (active) and 54.5 µM (active)						
COc1ccc(CCN2CCC(Nc3nc4ccccc4n3Cc3ccc(F)cc3)CC2)cc1	5.31 µM (active) and 1.25 µM (active)	inactive	12.6 µM (active)	55.7 µM (active)	6.25 µM (active)	26.6 µM (active) and 12.5 µM (active)	inactive	23.7 µM (active) and 9.9 µM (active)	4.46 µM (active) and 26.6 µM (active)	6.25 µM (active) and 26.6 µM (active)	17.8 µM (active) and inactive							inactive		
O=C1Nc2ccccc2C1(c1ccc(O)cc1)c1ccc(O)cc1	54.5 µM (active)	inactive	inactive	0.969 µM (active)	inactive		inactive		inactive	inactive	inactive	49 µM [inconclusive] (active)	inactive					inactive		
O=C(Cl)c1cccc(C(=O)Cl)c1	inactive	inactive	inactive	inactive	inactive	inactive	inactive	inactive	inactive	inactive	inactive					inactive	inactive	inactive		
CCCCC(CC)COC(=O)CC(C(=O)OCC(CC)CCCC)S(=O)(=O)O (centres undefined)		inactive	47.1 µM (active) and inactive	inactive	inactive	inactive	inactive	inactive		58.8 µM (active) and 54.5 µM (active)	52.9 µM (active)	21.3 µM [inhibitor] (active) and 54.9 µM [inhibitor] (active)	inactive	inactive and 15 µM (active)	inactive	inactive				
CC[C@]1(O)C[C@@H]2CN(CCc3c([nH]c4ccccc34)[C@@](C(=O)OC)(c3cc4c(cc3OC)N(C)[C@H]3[C@@](O)(C(=O)OC)[C@H](OC(C)=O)[C@]5(CC)C=CCN6CC[C@]43[C@@H]65)C2)C1	188 nM (active) and 266 nM (active)			15 µM (active)	21.1 µM (active)		inactive	16.8 µM (active) and 15 µM (active)	inactive	inactive					3.35 µM (active)			inactive		
CC(C)(C)c1ccccc1	inactive		inactive	inactive						inactive	inactive							inactive		
O	inactive		inactive	inactive	inactive	inactive	inactive	inactive	inactive	inactive	inactive									
C1COC(NC(C2CC2)C2CC2)=N1		inactive	inactive	inactive	inactive	inactive	inactive	inactive	inactive	inactive	inactive	inactive	inactive		inactive	inactive	inactive	inactive	inactive	29.8 µM (active)
O=C(O)Cn1cnnn1									inactive	inactive	inactive						inactive	inactive	inactive	
O=Cc1ccc(Cl)cc1		inactive	inactive	inactive	inactive	inactive		inactive		inactive	inactive					inactive	inactive	inactive	inactive	inactive
CCc1cc(C(C)(C)C)c(O)c(C(C)(C)C)c1		inactive	inactive	inactive	inactive	inactive	inactive	inactive	inactive	inactive	inactive						inactive	inactive	inactive	
